# Reference: the supplement of paper PMC12339681
# Where a name gives a salt, the structure may show the parent alone.
# Tested on: PBMC-derived induced microglia-like cells (piMGLC)
# Assay: synaptosome phagocytic index relative to DMSO control (fraction of DMSO); higher = more phagocytosis
# Conditions: concentration: 10 uM (2 uM for compounds listed in Table S2); pretreatment time: 24 h; assay time: 3 h
row,Compound,synaptosome phagocytic index
1,C[C@H](c1ccc(F)cc1CCCC(=O)O)N(c1cc(F)ccc1F)S(=O)(=O)c1ccc(Cl)cc1,0.385
2,CCc1cc2c(cc1-c1cnn(CC(=O)N(C)C)c1)C(C)(C)c1[nH]c3cc(C#N)ccc3c1C2=O,0.394
3,Cn1nnc2c(C(N)=O)ncn2c1=O [Temozolomide],0.824
4,Cc1nc(N)nc(N)c1-c1ccc(Cl)c(Cl)c1 [Metoprine],1.25
5,N[C@H](C(=O)O)[C@@H]1CC(Cl)=NO1 [Acivicin],0.68
6,Oc1cc(-c2nc(-c3ccccc3)[nH]c2-c2ccncc2)ccc1Cl,0.229
7,Cc1cc([C@@]23c4ccccc4C(=O)N2CCN3C(=O)c2ccc(F)c(F)c2)ccc1Cl,0.335
8,Nc1nc2ccc(OC(F)(F)F)cc2s1 [Riluzole],0.991
9,NC(=O)c1ccc(I)c([N+](=O)[O-])c1 [Iniparib],0.96
10,O=c1c(-c2ccc(O)cc2)coc2cc(O)ccc12 [Daidzein],0.94
11,NC1CCN(c2cccc(Cl)n2)CC1,0.648
12,Cc1cccc(C)c1OCC(=O)N[C@@H](Cc1ccccc1)[C@@H](O)C[C@H](Cc1ccccc1)NC(=O)[C@H](C(C)C)N1CCCNC1=O [Lopinavir],0.253
13,CCN(CC)CC#CCOC(=O)C(O)(c1ccccc1)C1CCCCC1 (stereo unspecified) [Oxybutynin],0.889
14,Nc1nnc(-c2cccc(Cl)c2Cl)c(N)n1 [Lamotrigine],1.3
15,CN(C)CCC=C1c2ccccc2C=Cc2ccccc21 [Cyclobenzaprine_(hydrochloride)],0.59
16,CN(C)CCC[C@@]1(c2ccc(F)cc2)OCc2cc(C#N)ccc21 [Escitalopram_(oxalate)],0.946
